From PubChem
CYP2C9 inh – human CYP2C9 inhibition; P11712; CYP2C9 Supersomes, luciferin-H conversion, luminescence; inhibition, % at 5 µM; 96,000 tested, 20% active; AID 777;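 active means blocking of liver enzyme CYP2C9 beyond about 50% at 5 µM, limit read from the data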
Target sequence (P11712 whole entry, looked up): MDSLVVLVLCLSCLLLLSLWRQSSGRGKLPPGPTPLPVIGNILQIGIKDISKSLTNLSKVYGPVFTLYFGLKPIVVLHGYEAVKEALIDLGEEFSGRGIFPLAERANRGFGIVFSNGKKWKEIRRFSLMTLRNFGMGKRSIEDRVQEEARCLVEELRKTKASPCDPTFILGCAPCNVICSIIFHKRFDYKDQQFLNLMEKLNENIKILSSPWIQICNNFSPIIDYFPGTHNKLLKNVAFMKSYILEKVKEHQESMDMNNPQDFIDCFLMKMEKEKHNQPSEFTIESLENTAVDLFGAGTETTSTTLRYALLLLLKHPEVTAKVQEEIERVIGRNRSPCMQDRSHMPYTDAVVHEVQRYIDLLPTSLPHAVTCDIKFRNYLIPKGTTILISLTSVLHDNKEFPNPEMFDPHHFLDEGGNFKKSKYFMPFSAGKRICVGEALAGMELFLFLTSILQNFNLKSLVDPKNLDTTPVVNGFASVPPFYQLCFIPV
MRP reversal – compounds reversing MRP-mediated drug resistance. AID 602. 85,000 tested, 0.04% active. differential viability (reversal), % at 10 µM. H69AR cells + 2 uM doxorubicin, CellTiter-Glo, 72 h;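 active means viability drop by adding the cancer drug above about 55%, with treated viability meeting a 40% cutoff, limit read from the data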;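 further: viability without doxorubicin minus viability with 2 µM doxorubicin for each compound; larger differential means the compound sensitizes cells more to doxorubicin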
MRP1 act – MRP-1 activation. H69AR cells + doxorubicin, viability rescue, CellTiter-Glo. viability increase, % at 10 µM. 140,000 tested, 0.61% active;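 active means viability gain under doxorubicin at or above a set limit, the compound median plus 3 SD, cut at about 4.7% in these data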;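 further: MRP-1 overexpressing cells given doxorubicin 25 µM after compound pretreatment; 18-22 h compound pretreatment then 72 h with doxorubicin before readout; 0% = doxorubicin-only wells and 100% = vehicle-treated cells without doxorubicin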
CYP2C9 activ – activators of human CYP2C9; P11712; recombinant CYP2C9, luciferin-H conversion, luminescence; active compounds read high; factor 1 = untreated enzyme, 0 = blocked; activation factor at 5 µM; 96,000 tested, 1.4% active; AID 1024;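 active means activation factor of 2 or more for CYP2C9 at a 5 µM dose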;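 further: 0 = sulfaphenazole-blocked wells and 1 = vehicle-only wells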
CYP2C19 inh – human CYP2C19 inhibition. CYP2C19 Supersomes, luciferin-H EGE luminescence, 30 min. inhibition, % at 5 µM. 96,000 tested, 21% active. AID 778;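 active means CYP2C19 inhibition above a set limit at 5 µM in the primary screen, cut at about 50% in these data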;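 further: plate controls were negative control wells for no effect and 2.5 mM tranylcypromine positive control for full effect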
CYP2C19 act – activators of human cytochrome P450 2C19; AID 1025; recombinant CYP2C19, luciferin-H EGE luminescence; active compounds read high; 0 = fully inhibited enzyme, 1 = untreated enzyme; activation factor at 5 µM; P33261; 96,000 tested, under 10 active;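 active means activation factor of at least 2 at 5 µM in the primary screen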;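 further: 0 = wells with 2.5 mM tranylcypromine and 1 = vehicle-only wells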
* = called active by the depositor; nt = not tested or not shown. Rows were chosen to be rich in hits. Some 21% of all compounds tested hit in one or more screens of this group.

SMILES	CYP2C9 inh	MRP reversal	MRP1 act	CYP2C9 activ	CYP2C19 inh	CYP2C19 act
O=C(NCC(c1cccs1)N1CCOCC1)c1ccc(Cl)c([N+](=O)[O-])c1 (stereo unspecified)	nt	nt	-4	nt	nt	nt
Cc1cc(Cl)ccc1OCC(=O)NCc1ccncc1	82*	1	-2	0.2	95*	0
COc1ccc(CCNC(=S)Nc2cccc(C)c2C)cc1	26	19	-4	0.7	58*	0.4
CCCCCCCCNc1ncnc2ccccc12	82*	-1	2	0.2	79*	0.2
CCCCCOc1ccc(C2C(C(C)=O)=C(C)Nc3ncnn32)cc1OC (stereo unspecified)	54*	nt	-3	0.5	15	0.8
CCc1cc[n+](-c2nc3ccccc3nc2[N-]S(=O)(=O)c2ccc(Br)s2)cc1	nt	nt	-1	nt	nt	nt
O=C(CCCC(=O)N1CCc2ccccc21)N1CCc2ccccc21	0	12	nt	1	2	1
CCCCc1noc2c1/C(=N\O)CC(c1ccccc1)C2 (stereo unspecified)	77*	4	0	0.2	48	0.5
CC(C)CCNC(=O)C(c1cccnc1)N(Cc1ccccc1)C(=O)Cn1nnc2ccccc21 (stereo unspecified)	nt	5	nt	nt	nt	nt
CCOC(=O)c1ccc(CSc2nnc(C)n2N)o1	20	3	-1	0.8	-22	1.2
COc1ccc(Cl)c(S(=O)(=O)N2CCCC2)c1	-183	20	-2	2.8*	80*	0.2
CCOC(=O)c1ccc(NS(=O)(=O)c2cc(-c3nnnn3CC)ccc2OC)cc1	nt	24	-3	nt	nt	nt
Cc1cccc(CSC2=CS(=O)(=O)c3ccccc3N2)c1	64*	nt	-2	0.4	54*	0.5
Cc1cccc(NC(=S)NCc2ccc(F)cc2)c1	nt	nt	-3	nt	nt	nt
Cc1c(NC(=O)c2ccccc2F)c(=O)n(-c2ccccc2)n1C	-2	-17	1	1	2	1
CCCCOc1ccc(OCCCC)c2c1NC1(N2)C(=O)N(C(C)=O)c2ccccc21	24	-3	-4	0.8	53*	0.5
Cc1ccc(C(=O)N(Nc2nc3ccccc3s2)C(=O)c2ccc(C)cc2)cc1	nt	nt	-1	nt	nt	nt
COc1ccc2c(CCNC(=O)CN3C(=O)c4ccccc4C3=O)c[nH]c2c1	nt	nt	-2	nt	nt	nt
Cc1cccc(N2CCN(C(c3ccccc3)c3nnnn3C(C)(C)C)CC2)c1C (stereo unspecified)	nt	-2	0	nt	nt	nt
Cc1ccc(/C=N/Nc2nc3ccccc3s2)o1	nt	nt	-2	nt	nt	nt
COc1ccc([N+](=O)[O-])cc1NC(=S)NC(NC(=O)C(c1ccccc1)c1ccccc1)C(Cl)(Cl)Cl (stereo unspecified)	69*	nt	-2	0.3	16	0.8
CCOc1ccc2[nH]cc(C(=O)N3CCN(CC)CC3)c(=O)c2c1	-1	-9	0	1	-7	1.1
COCCOC(=O)C1=C(C)NC(=O)NC1c1cn(-c2ccccc2)nc1-c1cccs1 (stereo unspecified)	70*	1	-2	0.3	76*	0.2
O=C(O)CC(CP(=O)(c1ccccc1)c1ccccc1)C(=O)O (stereo unspecified)	-18	4	1	1.2	-12	1.1
Cc1noc(C)c1CSc1nc2ccccc2c(=O)n1-c1ccc(Cl)cc1	96*	-42	-4	0	71*	0.3
SMILES	CYP2C9 inh	MRP reversal	MRP1 act	CYP2C9 activ	CYP2C19 inh	CYP2C19 act
OCCN1CCN(CCOc2cccc(Cl)c2)CC1	-13	nt	-3	1.1	-12	1.1
Cc1ccc(S(=O)(=O)n2ccc(-c3ccc(OCc4c(F)cccc4Cl)cc3)n2)cc1	nt	nt	4	nt	nt	nt
CCCn1c(N)c(C(=O)CSc2nnnn2-c2ccc(O)cc2)c(=O)n(C)c1=O	-41	13	-3	1.4	10	0.9
COc1cc(C(=O)N2CCN(S(=O)(=O)c3ccc(F)cc3)CC2)cc(OC)c1OC	15	0	0	0.8	43	0.6
Cn1c(SCc2ccc(Br)cc2)nnc1-c1cccs1	76*	19	-1	0.2	97*	0
CCN(CC(=O)NCCc1ccc(S(N)(=O)=O)cc1)Cc1nc2ccccc2c(=O)[nH]1	66*	3	-1	0.3	13	0.9
COC(=O)c1ccccc1NC(=O)Cn1cc2c(n1)CCC(C)C2 (stereo unspecified)	61*	6	-2	0.4	13	0.9
CCOc1ccc2[nH]c(=O)c(CN(Cc3ccco3)Cc3nnnn3Cc3ccccc3)cc2c1	50*	17	-6	0.5	31	0.7
CCN(C(=O)c1cc(Cl)ccc1OC)c1ccccc1C	nt	37	-2	nt	nt	nt
O=C(Oc1ccc(Br)cc1C(=S)N1CCCC1)c1ccccc1F	nt	nt	0	nt	nt	nt
COC(=O)C1=C(C)N=C2SCCC(=O)N2C1c1cc(Br)ccc1OC (stereo unspecified)	12	-11	-3	0.9	15	0.8
Cc1cc(C(=O)NC2CCCc3ccccc32)c(C)o1 (stereo unspecified)	70*	nt	-3	0.3	30	0.7
CN(CC(=O)Nc1ccc(Cl)cc1)c1ccc(S(=O)(=O)N2CCCCC2)cc1[N+](=O)[O-]	nt	nt	-4	nt	nt	nt
Cc1ccc(C(C)C)c(OCc2nc(-c3nonc3N)no2)c1	-18	9	6.4*	1.2	20	0.8
CCOC(=O)COc1ccc(S(=O)(=O)NCc2cccnc2)cc1	5	-6	0	0.9	-1	1
COc1cccc2cc(C(=O)N3CCc4ccccc43)c(=O)oc12	14	-1	-1	0.9	68*	0.3
Cc1cccc(S(=O)(=O)c2c(N)n(-c3ccccc3)c3nc4ccccc4nc23)c1	nt	nt	-2	nt	nt	nt
CC(C)NS(=O)(=O)c1ccc(CCC(=O)Nc2ccc3c(c2)OCO3)cc1	52*	11	-3	0.5	48	0.5
CCCCN(CC)C(=O)Cc1cn(C)c2ccccc12	-238	9	-3	3.4*	95*	0
CCn1c(Cc2c(C)[nH]c3ccccc23)n[nH]c1=S	7	-10	-4	0.9	91*	0.1
CCOCCC(=O)Nc1cc(Cl)ccc1OC	-32	13	-3	1.3	9	0.9
CC(C)c1ccc(NC(=O)Nc2cc3sccc3n2C)cc1	8	-10	-4	0.9	8	0.9
CCOc1ccccc1-c1nc(-c2ccncc2)no1	-37	-17	-3	1.4	78*	0.2
Cc1ccc(C(C(=O)NC2CCCCC2)N(C(=O)Cc2c[nH]c3ccccc23)c2ccccc2)o1 (stereo unspecified)	66*	nt	-2	0.3	45	0.6
CS(=O)(=O)N1CCC(C(=O)N2CCc3ccccc3C2)CC1	-23	13	-1	1.2	95*	0.1
Cc1noc(C)c1CSc1nnnn1-c1ccc(Cl)cc1	58*	7	1	0.4	99*	0
COc1ccc(N2CCN(C(CNC(=O)OCc3ccccc3)c3ccco3)CC2)cc1 (stereo unspecified)	nt	nt	-2	nt	nt	nt
Cc1cc(N2C(=O)C3C4c5ccccc5C(c5ccccc54)C3C2=O)no1 (stereo unspecified)	59*	12	-2	0.4	80*	0.2
